{
  "source": "the supplement of paper PMC8975748",
  "note": "Structures can show the parent of a compound that is named as a salt.",
  "data": [
    {"test_system": "Saccharomyces cerevisiae BY4741 SeMeCo community", "assay": "z-score of subpopulation abundance vs DMSO median, subpopulation auxotrophic for HLU; higher = larger share of this subpopulation than in DMSO controls", "conditions": "10 µM; 24 h; SM minimal medium; subpopulation (auxotrophy): HLU", "method": "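Fluorescent four-plasmid SeMeCo (self-establishing metabolically cooperating S. cerevisiae BY4741 community; plasmids pH-mRuby2, pL-mWasabi, pU-eCFP, pM-TagRFP657) was grown 24 h in minimal SM medium with each Selleck FDA-approved drug at 10 µM in 384-well plates. Cells were fixed and imaged by high-content confocal microscopy. For each auxotrophic subpopulation (and the prototroph), a z-score gives the deviation from the DMSO vehicle-control population median.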", "values": [
      {"smiles": "COc1ccc2c(c1)[C@]13CCCC[C@@H]1[C@H](C2)N(C)CC3", "note": "[Dextromethorphan hydrobromide hydrate]", "z-score of subpopulation abundance": -0.08},
      {"smiles": "CN(C)[C@@H]1C(=O)C(C(N)=O)=C(O)[C@@]2(O)C(=O)C3=C(O)c4c(O)cccc4[C@@](C)(O)[C@H]3C[C@@H]12", "note": "[Tetracycline HCl]", "z-score of subpopulation abundance": 0.02},
      {"smiles": "CN1[C@@H]2C[C@@H](OC(=O)[C@H](CO)c3ccccc3)C[C@H]1[C@@H]1O[C@@H]12", "note": "[Scopolamine HBr]", "z-score of subpopulation abundance": -1.08},
      {"smiles": "NC(=O)CN1CCCC1=O", "note": "[Piracetam]", "z-score of subpopulation abundance": 1.5},
      {"smiles": "C=CCN1C[C@H](C(=O)N(CCCN(C)C)C(=O)NCC)C[C@@H]2c3cccc4[nH]cc(c34)C[C@H]21", "note": "[Cabergoline]", "z-score of subpopulation abundance": -0.08},
      {"smiles": "CC(=O)O[C@H]1C[C@@H]2CC[C@@H]3[C@H](CC[C@@]4(C)[C@H]3C[C@H]([N+]3(C)CCCCC3)[C@@H]4OC(C)=O)[C@@]2(C)C[C@@H]1[N+]1(C)CCCCC1", "note": "[Pancuronium dibromide]", "z-score of subpopulation abundance": -0.5},
      {"smiles": "COC(=O)C1=CCCN(C)C1", "note": "[Arecoline HBr]", "z-score of subpopulation abundance": 0.06},
      {"smiles": "NCCc1c[nH]c2ccc(O)cc12", "note": "[Serotonin HCl]", "z-score of subpopulation abundance": -0.94},
      {"smiles": "COc1ccc(C=O)cc1", "note": "[p-Anisaldehyde]", "z-score of subpopulation abundance": -0.91},
      {"smiles": "N[C@@H]1C[C@H]1c1ccccc1", "note": "[Tranylcypromine (2-PCPA) HCl]", "z-score of subpopulation abundance": 0.05},
      {"smiles": "CC[N+](C)(CC)CCOC(=O)C(O)(c1ccccc1)c1ccccc1", "note": "[Methylbenactyzine Bromide]", "z-score of subpopulation abundance": -0.28},
      {"smiles": "COc1ccc2c3c([nH]c2c1)C(C)=NCC3", "note": "[Harmaline]", "z-score of subpopulation abundance": -4.09},
      {"smiles": "N#Cc1nn(-c2c(Cl)cc(C(F)(F)F)cc2Cl)c(N)c1[S+]([O-])C(F)(F)F", "note": "(stereo not given) [Fipronil]", "z-score of subpopulation abundance": -1},
      {"smiles": "O=[N+]([O-])C(Br)(CO)CO", "note": "[Bronopol]", "z-score of subpopulation abundance": 0.49},
      {"smiles": "C[C@@H]1O[C@@H](O[C@H]2C[C@@H](O)[C@]3(CO)[C@H]4[C@H](O)C[C@]5(C)[C@@H](C6=CC(=O)OC6)CC[C@]5(O)[C@@H]4CC[C@]3(O)C2)[C@H](O)[C@H](O)[C@H]1O", "note": "[Ouabain]", "z-score of subpopulation abundance": -1.06},
      {"smiles": "CNC1CC(N)C(O)C(OC2OC(CO)C(O)C3OC4(OC(C(N)CO)C(O)C(O)C4O)OC23)C1O", "note": "(stereo not given) [Hygromycin B]", "z-score of subpopulation abundance": -0.44},
      {"smiles": "CC(C)=CCOc1c2occc2cc2ccc(=O)oc12", "note": "[Imperatorin]", "z-score of subpopulation abundance": 0.14},
      {"smiles": "C[N+]1(C)[C@@H]2C[C@@H](OC(=O)[C@H](CO)c3ccccc3)C[C@H]1[C@@H]1O[C@@H]12", "note": "[Methscopolamine]", "z-score of subpopulation abundance": 0.5},
      {"smiles": "COc1ccc(C(CN(C)C)C2(O)CCCCC2)cc1", "note": "(stereo not given) [Venlafaxine]", "z-score of subpopulation abundance": -0.41},
      {"smiles": "CC[C@@H](C(N)=O)N1CCCC1=O", "note": "[Levetiracetam]", "z-score of subpopulation abundance": -0.28},
      {"smiles": "CN1c2ccccc2C(NCCCCCCC(=O)O)c2ccc(Cl)cc2S1(=O)=O", "note": "(stereo not given) [Tianeptine sodium]", "z-score of subpopulation abundance": -0.23},
      {"smiles": "CCOC(=O)Nc1ccc(NCc2ccc(F)cc2)cc1N", "note": "[Retigabine 2HCl]", "z-score of subpopulation abundance": -0.42},
      {"smiles": "CCCCCCCCCCCCCCCC[n+]1ccccc1", "note": "[Cetylpyridinium Chloride]", "z-score of subpopulation abundance": 9.76},
      {"smiles": "O=c1[nH]c2ccccc2n1CCCN1CCC(n2c(=O)[nH]c3cc(Cl)ccc32)CC1", "note": "[Domperidone]", "z-score of subpopulation abundance": 1.05},
      {"smiles": "COc1ccc(C(CN(C)C)C2(O)CCCCC2)cc1", "note": "(stereo not given) [Venlafaxine HCl]", "z-score of subpopulation abundance": -0.14},
      {"smiles": "O=c1cccc2n1C[C@@H]1CNC[C@H]2C1", "note": "[Cytisine]", "z-score of subpopulation abundance": -0.22},
      {"smiles": "C[N+](C)(C)CCCCCCCCCC[N+](C)(C)C", "note": "[Decamethonium Bromide]", "z-score of subpopulation abundance": 0},
      {"smiles": "CCC1=C[C@H]2CN3CCc4c([nH]c5ccccc45)[C@](C(=O)OC)(C2)[C@H]13", "note": "[Catharanthine]", "z-score of subpopulation abundance": -0.62},
      {"smiles": "CN(C)C(=O)Oc1cccc([N+](C)(C)C)c1", "note": "[Neostigmine Bromide]", "z-score of subpopulation abundance": 0.32},
      {"smiles": "C[CH2][Hg][S]c1ccccc1C(=O)[O-].[Na+]", "note": "[Thimerosal]", "z-score of subpopulation abundance": 15.9},
      {"smiles": "Nc1ccncc1", "note": "[4-Aminopyridine]", "z-score of subpopulation abundance": 0.05},
      {"smiles": "CN(C)C(=O)Oc1ccc[n+](C)c1", "note": "[Pyridostigmine Bromide]", "z-score of subpopulation abundance": -0.68},
      {"smiles": "CC(=O)OCC1=C(C(=O)O)N2C(=O)C(N)C2SC1", "note": "(stereo not given) [7-Aminocephalosporanic acid]", "z-score of subpopulation abundance": -0.25},
      {"smiles": "CC1(C)SC2C(N)C(=O)N2C1C(=O)O", "note": "(stereo not given) [6-Aminopenicillanic acid]", "z-score of subpopulation abundance": -0.15},
      {"smiles": "CN[C@@H]1[C@@H](O)[C@@H](O[C@@H]2[C@@H](O)[C@H](O[C@H]3O[C@H](CN)CC[C@H]3N)[C@@H](N)C[C@H]2N)OC[C@]1(C)O.CN[C@@H]1[C@@H](O)[C@@H](O[C@@H]2[C@@H](O)[C@H](O[C@H]3O[C@H]([C@@H](C)N)CC[C@H]3N)[C@@H](N)C[C@H]2N)OC[C@]1(C)O.CN[C@@H]1[C@@H](O)[C@@H](O[C@@H]2[C@@H](O)[C@H](O[C@H]3O[C@H]([C@@H](C)NC)CC[C@H]3N)[C@@H](N)C[C@H]2N)OC[C@]1(C)O", "note": "[Gentamicin Sulfate]", "z-score of subpopulation abundance": -0.42},
      {"smiles": "CCN1CC2(OC(=O)c3ccccc3NC(C)=O)CCC(OC)C34C1C(CC23)C1(O)CC(OC)C2CC4C1(O)C2OC", "note": "(stereo not given) [Lappaconitine]", "z-score of subpopulation abundance": -0.47},
      {"smiles": "CC(C)(O)C(Cl)(Cl)Cl", "note": "[Chlorobutanol]", "z-score of subpopulation abundance": 0.97},
      {"smiles": "NCC(O)c1ccc(O)cc1", "note": "(racemic) [(+,-)-Octopamine HCl]", "z-score of subpopulation abundance": -0.28},
      {"smiles": "CN1C(=O)COc2c(C(=O)NC3CN4CCC3CC4)cc(Cl)cc21", "note": "(stereo not given) [Azasetron HCl]", "z-score of subpopulation abundance": -0.64},
      {"smiles": "C[C@H]1O[C@H](O[C@H]2[C@H](O)[C@@H](O)[C@@H](O)[C@H](O)[C@@H]2O)[C@@H](N)C[C@@H]1NC(=N)C(=O)O", "note": "[Kasugamycin hydrochloride]", "z-score of subpopulation abundance": 0.46}
    ]}
  ]
}
